Source: PubChem BioAssay (NCATS)
Values joined by “and” are separate entries in the source; they are usually repeats but may differ in a detail not shown here. Identical values can stand only once. Inconclusive results are not listed. Active and inactive are the calls of the source. Calls come from the whole dose curve.

Assay: qHTS Assay for Lipid Storage Modulators (AID 1519); for activity change, negative = inhibition: % is set by controls: 0 for no effect and ±100 for the full control effect
Details: Drosophila S3 cells, BODIPY lipid droplet/cell ratio, laser cytometry, cells loaded with oleic acid
Source text: NIH Molecular Libraries Probe Production Centers Network [MLPCN]
NIH Chemical Genomics Center [NCGC]
Assay Submitter (PI): Beller, Mathias; Max-Planck-Institut fur Biophysikalische Chemie
NCGC Assay Overview: Storing lipids as a reservoir for energy or the anabolism of elementary metabolites is a common feature of probably all cells and is conserved from bacteria to humans. The universal cellular lipid storage organelle is the so-called lipid storage droplet (LD). Although ubiquitous, LDs share a simple structure composed of a hydrophobic core that harbors the storage lipids, which is shielded by a droplet-specific phospholipid monolayer to which proteins are attached. The current model of LD biogenesis involves an incorporation of the lipid core into the membrane leaflets of the endoplasmic reticulum (ER) followed by a subsequent budding-like maturation of a LD, which ultimately pinches off. Once released, LD volume can increase by localized lipogenesis or fusion of existing droplets. Storage lipids are re-mobilized enzymatically by lipase activity. Lipase regulation in the adipocyte is heavily studied and involves multiple components including catecholamine signaling, the LD-associated proteins Perilipin and comparative gene identification-58 (CGI-58) and at least two lipases named hormone sensitive lipase (HSL) and adipocyte triglyceride lipase (ATGL). LD regulation outside of the adipocyte is poorly understood and only few components are known. However, there is an urgent need to learn more about ectopic fat depots as mislocalized storage of lipids, for example in the liver or muscle, is an eminent health problem associated with insulin resistance or the metabolic syndrome. We developed a laser-scanning cytometer assay to enable 1,536-well screening and combined the results of the small molecules screen with an RNAi database based on lipid storage.
NCGC Assay Protocol Summary:
We dispensed 4 uL of cells at 1.25 x 10^6 cells/mL into LoBase Aurora COC 1,536-well plates (black walled, clear bottom) with a bottle-valve solenoid-based dispenser (Aurora) to obtain 5,000 cells/well. Triacsin C (Sigma-Aldrich T-4540), an inhibitor of long-chain fatty acyl CoA synthetase that blocks synthesis of triglycerides, was used as a positive control for lipid under-storage. A total of 23 nL of compound solution of different concentrations were transferred to the assay plates using a Kalypsys pin tool equipped with a 1,536-pin array containing 10-nL slotted pins (FP1S10, 0.457-mm diameter, 50.8 mm long; V&P Scientific). One microliter of oleic acid (400 uM) was added, and the plate was lidded with stainless steel rubber gasket lined lids containing pinholes. […] Fluorescence was detected by excitation of the fluorophores with a 488-nm laser on an Acumen Explorer (TTP Lab Tech). The total intensity in channel 1 (500-530 nm) reflected lipid droplet accumulation. […] The ratio of the total intensity in PMT channel 1 over total intensity of channel 3 was also calculated. Percent activity was computed relative to an internal control (100% inhibited lipid droplet deposition due to the presence of 20 uM Triacsin C), which was added to 32 wells/plate.

[1] = measured here: cell count channel max response
[2] = measured here: lipid channel max response

SMILES	activity change, negative = inhibition (at 25.7 µM (top of the series))	activity change, negative = inhibition (at 57.5 µM (top of the series))	max response [1]	max response [2]
CCN(CC)CCNC(=O)c1cc(Cl)c(N)cc1OC	-0.223% (inactive)	6.86% (inactive)	-7.61% and 4.16%	-6.48% and 12.9%
C#CCN(C)Cc1ccccc1	-2.03% (inactive)		-10.9%	-13.8%
OCCN1CCN(CCCN2c3ccccc3Sc3ccc(Cl)cc32)CC1	-1.31% (inactive)	2.76% (inactive)	-14.4% and -12.4%	-12.9% and -6.81%
CN(C)CCCN1c2ccccc2Sc2ccc(Cl)cc21	-3.35% (inactive)	10.9% (inactive)	-15.1% and 7.95%	-17.6% and 24.6%
Nc1ccc(S(=O)(=O)NC(=O)c2ccccc2)cc1	2.01% (inactive)	8.83% (inactive)	-14.6% and 20.6%	-13.2% and 26.2%
CCn1cc(C(=O)O)c(=O)c2cnc(N3CCNCC3)nc21	-2.05% (inactive)	0.203% (inactive)	0.27% and 20.9%	-1.56% and 23.6%
O=C(Oc1ccccc1C(=O)O)c1ccccc1O		4.87% (inactive)	-1.82%	6.63%
CSc1ccc2c(c1)N(CCC1CCCCN1C)c1ccccc1S2 (stereo unspecified)		-0.301% (inactive)	-6.02%	-4.98%
Cc1cc(N)c2ccccc2[n+]1CCCCCCCCCC[n+]1c(C)cc(N)c2ccccc21		-10.5% (inactive)	-7.09%	-16.4%
CCN(CC)C(C)CN1c2ccccc2Sc2ccccc21 (stereo unspecified)		2.47% (inactive)	-20.9%	-15.4%
O=C1NS(=O)(=O)c2ccccc21		6.8% (inactive)	18.3%	29.2%
CCCn1cnc2c1c(=O)n(CCCCC(C)=O)c(=O)n2C		0.49% (inactive)	51.1%	50.9%
